PubChem BioAssay AID652104 (National Center for Advancing Translational Sciences (NCATS), 2013)
The campaign covered roughly 410,000 compounds. About 7,200 (1.8%) were called active. Not shown: some 7% with an inconclusive outcome. The entries come from a sample that favours actives as a whole. Entries that show only a call come without a potency. A number with no mark means an inactive call. Calls come from the whole dose curve; as a rule, active = well fitted activation curve with a large enough effect; inconclusive = small, poorly fitted or top-dose-only effect, or another doubt; inactive = no such curve, though single readings can be large or run the other way.

Assay: qHTS of TDP-43 Inhibitors; note: nearly all actives have a fitted effect of over 50% in size
Settings: TDP-43 expressing yeast growth rescue, BacTiter-Glo, 24 h; series mostly up to 46.1 µM
Outline: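 In this qHTS, compounds that restore growth of yeast expressing TDP-43 appear as activators. Cells (OD600=0.02, galactose medium, raffinose-pregrown) are incubated with compound 24 hr at 30 deg C and growth is quantified by BacTiter-Glo.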
Potency is the fitted concentration of half-maximal effect.

| Structure (SMILES) | Potency | growth rescue (activation) |
| --- | --- | --- |
| CCOC(=O)C1CCN(CCC(=O)Nc2cccc(C)c2)CC1 | inactive | – |
| CC(C)(C)OC(=O)N1CCC(c2c(C(=O)N3CCN(c4cccc(Cl)c4)CC3)cnn2-c2cccc(Cl)c2)CC1 | inactive | – |
| COc1ccccc1-c1cc(C(F)(F)F)nc(S(=O)(=O)CCCC(=O)Nc2ccc(F)cc2F)n1 | 14.1 µM (active) | – |
| COc1ccccc1CNC(=O)Cn1nc(C)c2nn(-c3ccc(Cl)cc3)c(C)c2c1=O | inactive | – |
| CCCCN(CC)CCCNC(=O)c1nn(C)c2c1CSc1ccccc1-2 | inactive | – |
| COc1ccc(OC)c(CCNC(=O)c2nn(C)c3c2CS(=O)(=O)c2ccccc2-3)c1 | inactive | – |
| Cc1nn(C(=O)c2c(F)cccc2F)c(C)c1S(=O)(=O)N1CCOCC1 | inactive | – |
| CCNC(=O)c1cnn(-c2ccccc2)c1-c1ccccc1 | inactive | – |
| COc1ccc(-c2csc(-c3c(N)c(C(=O)c4ccc(OC)c(OC)c4)n4ccccc34)n2)cc1 | inactive | – |
| CN(C)c1ccnc2sc(C(=O)c3ccccc3)c(N)c12 | 6.31 µM (active) | – |
| CCOc1ccccc1NC(=O)CN1CCCN(Cc2cccc(Cl)c2)S1(=O)=O | inactive | – |
| COc1ccc(N)cc1NC(=O)CN1CCOCC1 | inactive | – |
| CCOc1ccc(C2=CC(c3ccccc3)n3ncnc3N2)cc1 (stereo unspecified) | 17.8 µM (active) | – |
| COc1ccc(CNC(=O)CSc2n[nH]c(-c3ccc(F)cc3)n2)cc1 | inactive | – |
| COc1cc(OC)c(NC(=O)Cc2ccc(-n3c(C)nc4cccnc43)cc2)cc1Cl | inactive | – |
| O=C(Nc1cc(-c2nc3ncccc3o2)ccc1Cl)c1ccco1 | inactive | – |
| Cc1ccccc1NC(=O)Cn1cc(C(=O)c2cccs2)c2ccccc21 | inactive | – |
| O=C(COC(=O)c1ccccc1Br)Nc1nnc(-c2ccccc2)o1 | 22.4 µM (active) | – |
| Cc1ccc2c(c1)N(C(=O)CCC(=O)NCc1ccccc1F)CC(C)O2 (stereo unspecified) | inactive | – |
| Cc1cc2ccccc2n1CCNC(=O)COc1ccc2ccccc2c1 | 35.5 µM (active) | – |
| CCOc1ccccc1NC(=O)c1ccc2c(c1)CCN2S(=O)(=O)c1ccc(C)cc1 | inactive | – |
| O=C(CCn1c(=O)c2sccc2n(Cc2ccc(F)cc2)c1=O)NCc1ccc2c(c1)OCO2 | inactive | – |
| O=C(Nc1nc2ccc(F)cc2s1)c1nc(SCc2ccccc2F)ncc1Cl | inactive | – |
| O=C(Oc1ccccc1)Oc1ccc2c(c1)oc(=O)c1ccccc12 | inactive | – |
| COc1ccccc1N1CCN(c2ncnc3onc(-c4cccc(Cl)c4)c23)CC1 | inactive | – |
| COc1ccc(CC(=O)Nc2ccc(-c3nc4ccccc4s3)c(C)c2)cc1 | inactive | – |

| Structure (SMILES) | Potency | growth rescue (activation) |
| --- | --- | --- |
| Cc1nc(NC(=O)C2CCCCC2)sc1C | 12.6 µM (active) | – |
| COc1ccccc1C(=O)Nc1c(C(=O)Nc2ccc(C)cc2)oc2ccccc12 | inactive | – |
| Cc1ccc(S(=O)(=O)NCc2cn3ccsc3n2)c(C)c1 | inactive | – |
| COc1ccc(CCNC(=O)c2nn(C)c3c2CSc2ccccc2-3)cc1OC | 11.2 µM (active) | – |
| Cc1nc(SCC(=O)Nc2ccc(C(=O)O)cc2)n[nH]1 | inactive | – |
| COc1ccc(OCCCn2c(C)nc3cc(C)c(C)cc32)cc1 | inactive | – |
| Cc1ccccc1-n1nc(SCC(=O)O)sc1=S | inactive | – |
| Cc1oc(C(N)=O)cc1COc1ccc(C(N)=O)cc1 | inactive | – |
| CCCn1c2ccccc2c2cnn(CC(=O)N(C)c3ccccc3CC)c(=O)c21 | 28.2 µM (active) | – |
| O=C(NC1CCN(Cc2ccccc2)CC1)c1ccc(Cn2c(=O)c3ccccc3n(Cc3cccc(F)c3)c2=O)cc1 | inactive | – |
| Cc1ccc(Cl)cc1NC(=O)CCS(=O)(=O)c1ccc(Br)s1 | inactive | – |
| Cc1ccccc1N(C(=O)CNC(=O)c1cccs1)C(C(=O)NC1CCCC1)c1ccncc1 (stereo unspecified) | inactive | – |
| NC(=O)C1CCN(C(=O)c2ccc(F)c(S(=O)(=O)N3CCOCC3)c2)CC1 | inactive | – |
| COc1cc(NC(=O)c2cc(-c3ccc(F)cc3OC(C)C)n[nH]2)cc(OC)c1OC | 28.2 µM (active) | – |
| Cc1cccc(NC(=O)Cn2nc(-c3ccc(Cl)cc3)c3ccccc3c2=O)c1 | inactive | – |
| O=Cc1c(Cl)cccc1Cl | inactive | – |
| CCOc1cc(/C=N/n2cnnc2)c(Br)cc1O | inactive | – |
| Cc1c(Cl)cccc1NC(=O)C(=O)NCCc1csc2nc(-c3ccccc3F)nn12 | inactive | – |
| CN(C(=O)CSc1nc2ccc(NC(=O)COc3ccccc3)cc2s1)c1ccccc1 | inactive | – |
| CCOC(=O)c1ccc(NC(=O)CC2C(=O)N(c3cccc(OC)c3)C(=O)N2C2CCCCC2)cc1 (stereo unspecified) | inactive | – |
| Cc1ccc(Nc2c(-c3ccc(C)s3)nc3ccccn23)cc1 | inactive | – |
| CSc1cccc(NC(=S)N(Cc2ccccc2)Cc2ccccn2)c1 | 20 µM (active) | – |
| CC1=NNC(=O)C1CCC(=O)N/N=C\c1cccc(Cl)c1 (stereo unspecified) | inactive | – |
| CCOC(=O)c1c(SCC(=O)Nc2cccc(C)c2C)nc(=O)[nH]c1C | inactive | – |
| c1ccc(Nc2n[nH]nc2-c2ccccc2)cc1 | 12.6 µM (active) | – |
| Cc1cccc(OCC(=O)N(Cc2ccc(C(C)C)cc2)Cc2ccco2)c1C | inactive | – |

| Structure (SMILES) | Potency | growth rescue (activation) |
| --- | --- | --- |
| COc1ccc(CCN2C(=O)c3oc4cc(C)cc(C)c4c(=O)c3C2c2ccccc2F)cc1OC (stereo unspecified) | inactive | – |
| CCOC(=O)CN1C(C(=O)c2ccccc2)=C(OC(=O)C(C)(C)C)c2ccccc2S1(=O)=O | inactive | – |
| COc1ccccc1C1=CC(=O)C[C@H](c2ccc(F)cc2)C1 | 15.8 µM (active) | – |
| COc1ccc(CN2CN(C(C)C)CSC2=S)cc1 | inactive | – |
| CCN(Cc1ccccc1)S(=O)(=O)c1ccc2c(c1)CCCN2C(C)=O | inactive | – |
| O=C(NCC(c1ccco1)S(=O)(=O)c1cccs1)c1ccc(F)cc1 (stereo unspecified) | inactive | – |
| Nc1ccccc1Sc1cc(Cl)nnc1Cl | 12.6 µM (active) | – |
| Cc1ccccc1N1CC(C(=O)Nc2ccc3c(c2)OCO3)CC1=O (stereo unspecified) | inactive | – |
| NNC(=O)CSc1nnc(-c2ccccc2)n1-c1ccccc1 | inactive | – |
| Cc1nn(C(C)C(=O)NCCc2ccccc2)c(=O)c2c1sc1ccccc12 (stereo unspecified) | inactive | – |
| Cc1ccc2c(=O)c(C(=O)c3cccc(Cl)c3)cn(CC(=O)NCc3ccccc3)c2n1 | inactive | – |
| CCCC12CN3CC(C)(CN(C1)C3c1ccccc1Cl)C2=O (stereo unspecified) | inactive | – |
| COc1ccc(-c2cn3c(n2)sc2cc(C(=O)Nc4ccccc4F)ccc23)cc1 | inactive | – |
| CCc1ccc(NC(=O)CN2CCSc3ccc(S(=O)(=O)N4CCCC4)cc32)cc1 | inactive | – |
| CCOc1c(Br)cc(/C=C2\C(=O)N(CCC#N)N=C2C)cc1OC | inactive | – |
| CCOc1ccc(N(CC)S(=O)(=O)N2CCCC(C(=O)Nc3ccc(C(C)=O)cc3)C2)cc1 (stereo unspecified) | inactive | – |
| Cc1ccc(N2CCN(c3ccc([N+](=O)[O-])cn3)CC2)c(C)c1 | inactive | – |
| Cc1cc2c(cc3c(SCc4nc(-c5ccccc5)oc4C)nnc(C)n32)o1 | 17.8 µM (active) | – |
| CCCCCn1c(=O)[nH]c2cc(C(=O)Nc3cc(C)cc(C)c3)ccc2c1=O | inactive | – |
| Cc1oc2ccc(O)c(CN3CCC(C)CC3)c2c1C(=O)Nc1ccccc1 | inactive | – |
| O=C(CN1CCSc2ccccc21)N1CCN(c2ccccc2)CC1 | inactive | – |
| CCCN1C(=O)C(O)(CC(=O)c2ccc(CC)cc2)c2cc(Br)ccc21 (stereo unspecified) | 25.1 µM (active) | – |
| O=C(Nc1ccc2nc(SCC(=O)N3CCc4ccccc43)sc2c1)c1ccccc1F | inactive | – |
| COc1ccc(-c2nc(CN3CCC(C(=O)NCCN(CC(C)C)CC(C)C)CC3)c(C)o2)cc1OC | inactive | – |
| CCOc1ccc(NC(=O)C2CCN(S(=O)(=O)c3cc(-c4noc(C)n4)ccc3C)CC2)cc1 | inactive | – |
| O=C(COC(=O)c1ccc(Oc2ccccc2)cc1)Nc1nnc(-c2ccccc2)o1 | 22.4 µM (active) | – |

| Structure (SMILES) | Potency | growth rescue (activation) |
| --- | --- | --- |
| CN(C(=O)CSc1nnc(NC(=O)Nc2ccccc2)s1)c1ccccc1 | inactive | – |
| CC(C)Cn1c(-c2ccc(S(=O)(=O)N3CCOCC3)cc2)csc1=Nc1cc(Cl)ccc1Cl | inactive | – |
| Cc1ccccc1C(CC(=O)c1cccs1)C(C#N)C#N (stereo unspecified) | 17.8 µM (active) | – |
| O=C1c2ccccc2S(=O)(=O)N1CC(O)Cn1c2ccccc2c2ccccc21 (stereo unspecified) | 11.2 µM (active) | – |
| CCCCC/C=C/C1=CC(=O)C[C@H](c2ccc(Cl)cc2)C1 | inactive | – |
| COc1ccc(CC(=O)N/N=C/c2cc([N+](=O)[O-])cc(Br)c2O)cc1 | 6.31 µM (active) | – |
| CC(C)c1ccc(NC(=O)c2ccc(Cn3nc(N4CCN(c5ccccc5)CC4)ccc3=O)o2)cc1 | inactive | – |
| CCOc1ccc(C(=O)/C=C/c2cn(CC(O)CN3CCCCCC3)c3ccccc23)cc1 (stereo unspecified) | inactive | – |
| CCOc1ccc(OCC)c(NC(=O)c2c(C)nn(-c3ccccc3)c2-n2cccc2)c1 | inactive | – |
| Cc1nnc(SCC(=O)NCc2ccccc2Cl)c2nn(-c3ccccc3)c(C)c12 | inactive | – |
| Cc1ccccc1C(=O)Nc1nnc(S(=O)(=O)N(C)c2ccc(Cl)cc2)s1 | inactive | – |
| NS(=O)(=O)c1ccc2nc(NC(=O)COc3ccccc3)sc2c1 | – | 24% [at 9.22 µM] |
| Cc1nc2ccc(C(=O)N3CCSCC3)cc2s1 | inactive | – |
| COc1ccc(C2CC(=O)NC(=O)C2)cc1 | inactive | – |
| Cc1cccc(Oc2c([N+](=O)[O-])c(=O)n(C)c3ccccc23)c1 | 11.2 µM (active) | – |
| O=C(Nc1ccc(S(=O)(=O)Nc2ncccn2)cc1)C12CC3CC(CC(C3)C1)C2 | inactive | – |
| COc1cccc(N2CCN(C(=O)CCCCCn3c(=O)[nH]c4ccccc4c3=O)CC2)c1 | inactive | – |
| CC1CC(=O)Nc2ccccc2N1S(=O)(=O)c1cccs1 (stereo unspecified) | inactive | – |
| Cc1ccc(CNC(=O)c2c(O)nc3c(C)cccn3c2=O)cc1 | inactive | – |
| COc1cccc(CNc2nccn(-c3ccc(OC)c(OC)c3)c2=O)c1 | inactive | – |
| Cn1c(SCC(=O)NC2CCCCC2)nnc1-c1cc2ccccc2o1 | inactive | – |
| CCOC(=O)Cn1c(=O)n(C2CCCCC2)c2nc(-c3cccc(OC)c3)nc(C(N)=O)c21 | inactive | – |
| CC1CC(=S)Nc2ccccc2N1Cc1ccccc1 (stereo unspecified) | 14.1 µM (active) | – |
